Test results from the supplement of paper PMC3545927.
The list shows a part of the results. The hit rate among all sequences tested is not known here.

Target: furin, P09958
Assay: furin cleavage Z-score vs untreated control; higher = more cleavage, active = 3.5 or more, inactive = 1 or less, 8 variable residues between constant flanks
Outline: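 Furin-free reactions served as the baseline for the cleavage Z-score, which is the log read count lowess-adjusted and scaled by median absolute deviation. Counts came from released DNA, adapter-tagged by PCR and sequenced. Purified furin had cut 8-mer peptides fused to a cDNA oligonucleotide on magnetic beads during 7.5, 15 or 30 min at 1:10 enzyme:substrate.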
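Note: purified furin at 1:10 enzyme:substrate in 50 mM HEPES pH 7.5.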

Chain of furin, P09958 (P09958 whole entry): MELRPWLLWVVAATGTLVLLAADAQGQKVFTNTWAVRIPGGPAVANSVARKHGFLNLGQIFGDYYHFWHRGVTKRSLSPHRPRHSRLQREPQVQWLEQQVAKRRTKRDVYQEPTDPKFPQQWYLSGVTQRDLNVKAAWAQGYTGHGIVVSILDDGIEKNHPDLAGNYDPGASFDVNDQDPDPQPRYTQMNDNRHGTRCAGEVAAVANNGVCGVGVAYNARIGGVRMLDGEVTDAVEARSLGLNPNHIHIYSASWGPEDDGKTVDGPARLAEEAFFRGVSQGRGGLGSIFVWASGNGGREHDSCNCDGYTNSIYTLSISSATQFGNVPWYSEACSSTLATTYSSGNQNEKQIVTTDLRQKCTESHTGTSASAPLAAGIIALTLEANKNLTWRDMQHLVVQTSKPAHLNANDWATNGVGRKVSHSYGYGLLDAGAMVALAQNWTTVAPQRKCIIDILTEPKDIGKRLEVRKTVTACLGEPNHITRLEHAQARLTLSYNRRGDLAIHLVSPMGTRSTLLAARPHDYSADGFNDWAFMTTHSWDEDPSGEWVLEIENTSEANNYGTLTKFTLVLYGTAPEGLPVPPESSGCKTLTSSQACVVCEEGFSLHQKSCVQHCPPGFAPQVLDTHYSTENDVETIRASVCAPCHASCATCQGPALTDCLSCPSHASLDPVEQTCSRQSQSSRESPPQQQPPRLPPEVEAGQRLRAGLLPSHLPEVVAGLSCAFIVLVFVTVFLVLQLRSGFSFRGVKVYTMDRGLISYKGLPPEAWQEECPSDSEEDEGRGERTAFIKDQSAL

| Sequence | furin cleavage Z-score (7.5 min) | furin cleavage Z-score (15 min) | furin cleavage Z-score (30 min) |
| --- | --- | --- | --- |
| CATVSGFVSLAGNASASA [HC358] | 0.667 (inactive) | -0.762 (inactive) | 1.14 |
| CAEDEVPCHRAGNASASA [HC2451] | 1.14 | 0.677 (inactive) | 1.09 |
| CAPRAKVKREAGNASASA [FS-281] | 11.8 (active) | 10.8 (active) | 7.73 (active) |
| CAPLTRSKRDAGNASASA [FS-700] | 15 (active) | 15 (active) | 10.2 (active) |
| CAQGYKVLVLAGNASASA [HC784] | -0.106 (inactive) | -0.421 (inactive) | -0.768 (inactive) |
| CAPLTNSRGEAGNASASA [HC1503] | -0.174 (inactive) | -0.452 (inactive) | 1.07 |
| CANWAKVLVVAGNASASA [HC344] | 0.338 (inactive) | -0.0162 (inactive) | 1.26 |
| CAGGGRSKRDAGNASASA [FS-997] | 12.9 (active) | 11.9 (active) | 8.83 (active) |
| CATRSRSERDAGNASASA [FS-884] | 2.38 | 3.17 | 0.745 (inactive) |
| CANRERSKRDAGNASASA [FS-182] | 13.6 (active) | 14.6 (active) | 10.7 (active) |
| CATRCHCGAEAGNASASA [HC1174] | -0.133 (inactive) | -0.874 (inactive) | -0.744 (inactive) |
| CAHDSPDAELAGNASASA [HC1270] | -0.658 (inactive) | -0.493 (inactive) | -0.66 (inactive) |
| CAVVCCSMCYAGNASASA [HC2080] | 0.362 (inactive) | -0.833 (inactive) | 2.39 |
| CAREKKADRDAGNASASA [FS-2913] | 0.241 (inactive) | -0.361 (inactive) | -1.01 (inactive) |
| CAPRALRKRDAGNASASA [FS-1603] | 9.96 (active) | 9.61 (active) | 8.35 (active) |
| CAQEVRSKRDAGNASASA [FS-622] | 14.6 (active) | 15.6 (active) | 10.9 (active) |
| CAKERRSKRDAGNASASA [FS-934] | 12.1 (active) | 12.8 (active) | 8.75 (active) |
| CAQWHLSKRDAGNASASA [FS-485] | 0.736 (inactive) | 2.32 | 1.82 |
| CASTPCSLHLAGNASASA [HC2525] | 0.933 (inactive) | 1.1 | 1.05 |
| CAEMPCHRPSAGNASASA [HC2326] | 0.275 (inactive) | 1.07 | -0.483 (inactive) |
| CAPRYRRKRHAGNASASA [FS-1552] | 10.8 (active) | 11.7 (active) | 10.8 (active) |
| CAVLSGKPAIAGNASASA [HC1004] | -1.21 (inactive) | -0.08 (inactive) | -0.703 (inactive) |
| CASAHREPRLAGNASASA [FS-143] | -0.537 (inactive) | -2.16 (inactive) | -0.735 (inactive) |

| Sequence | furin cleavage Z-score (7.5 min) | furin cleavage Z-score (15 min) | furin cleavage Z-score (30 min) |
| --- | --- | --- | --- |
| CASKKRKKKHAGNASASA [FS-720] | -0.105 (inactive) | 0.768 (inactive) | 1.79 |
| CAVLSRDGRKAGNASASA [FS-105] | -1.15 (inactive) | 0.968 (inactive) | 0.203 (inactive) |
| CASATRRKRHAGNASASA [FS-145] | 10.8 (active) | 9.07 (active) | 8.87 (active) |
| CAVLSRRKRHAGNASASA [FS-1430] | 13.5 (active) | 13.1 (active) | 9.48 (active) |
| CARNMWSGTFAGNASASA [HC1187] | 1.59 | -0.0231 (inactive) | 2.71 |
| CAIDILAGYGAGNASASA [HC1085] | 0.177 (inactive) | -2.37 (inactive) | -1.48 (inactive) |
| CATFTIETITAGNASASA [HC895] | -1.54 (inactive) | -0.657 (inactive) | -0.39 (inactive) |
| CARKDRGASKAGNASASA [FS-1826] | -0.0944 (inactive) | -0.514 (inactive) | 0.14 (inactive) |
| CACDLDPQARAGNASASA [HC1492] | -0.128 (inactive) | -0.812 (inactive) | -1.68 (inactive) |
| CAREKRRQRNAGNASASA [FS-2135] | 2.7 | 5.06 (active) | 5.01 (active) |
| CAREKRRGVTAGNASASA [FS-1819] | 0.463 (inactive) | -0.946 (inactive) | 0.55 (inactive) |
| CADLSRPSRSAGNASASA [FS-757] | 0.456 (inactive) | 1.72 | 2.66 |
| CAREKRPSRSAGNASASA [FS-488] | 3.53 (active) | 6.66 (active) | 4.77 (active) |
| CAREKRWSVSAGNASASA [FS-2256] | 0.749 (inactive) | 1.64 | 3.68 (active) |
| CAMMLLISQAAGNASASA [HC529] | -0.436 (inactive) | -0.997 (inactive) | 1.3 |
| CADKMEECSQAGNASASA [HC1814] | -0.565 (inactive) | 0.769 (inactive) | -0.546 (inactive) |
| CAEINRVAACAGNASASA [HC1611] | 0.443 (inactive) | -0.785 (inactive) | -0.701 (inactive) |
| CARYNRPPREAGNASASA [FS-378] | 9.4 (active) | 8.69 (active) | 7.85 (active) |
| CARDGRYTPCAGNASASA [FS-2903] | 0.99 (inactive) | -0.489 (inactive) | -0.0469 (inactive) |
| CAYHGRIPREAGNASASA [FS-1619] | 4.85 (active) | 5.6 (active) | 4.92 (active) |
| CAEHNRTPREAGNASASA [FS-20] | 6.46 (active) | 6.63 (active) | 5.97 (active) |
| CAGYELQGREAGNASASA [FS-534] | -1.04 (inactive) | -1.1 (inactive) | -1.02 (inactive) |
| CARYSAPPGDAGNASASA [HC1543] | -1 (inactive) | 0.134 (inactive) | -1.47 (inactive) |
